According to ChEMBL document CHEMBL1157539, “Thousands of chemical starting points for antimalarial lead identification” (Nature, 2010):

The molecules below were run on Plasmodium falciparum (assay: GSK_TCMDC: Inhibition of Plasmodium falciparum 3D7 in whole red blood cells, using parasite LDH activity as an index of growth. Test compounds present at 2uM).
Type: functional
Work on `COc1ccc(N2CCN(CCCNC(=O)c3ccc(NC(=O)c4cc(Cl)cc(Cl)c4)cc3)CC2)c(OC)c1` yielded an Inhibition of 100%. Work on `CC(C)NCC(O)Cn1c2ccc(Br)cc2c2cc(Br)ccc21` (stereo not drawn) yielded an Inhibition of 99%. For `CCN1CCN(CCCCNc2c3ccccc3nc3ccccc23)CC1.Cl`, the Inhibition was 100%.

These molecules were tested on Plasmodium falciparum (assay: GSK_TCMDC: Inhibition of Plasmodium falciparum Dd2 in whole red blood cells, using parasite LDH activity as an index of growth. Test compounds present at 2uM).
Type: functional
`O=C(NC12CC3CC(CC(C3)C1)C2)C(=O)c1c[nH]c2ccccc12` showed an Inhibition of 2%. `O=C(/C=C/c1ccc(C(F)(F)F)cc1)NCCCCCN1CCN(C(=O)Nc2ccc(F)c(Cl)c2)CC1` gave an Inhibition of 0%. For `COc1ccc2nccc([C@@H](O)CN3CCC(NCc4cc5ccccc5[nH]4)CC3)c2n1.O=C(O)C(=O)O`, the Inhibition was 55%. `Cc1cc(N(C)C2CCN(CC3CCCCC3)C2)nc(Nc2ccc(Cl)cc2)n1` (stereo not drawn) showed an Inhibition of 35%. `O=C(Nc1cccc(-c2ccc(-c3nc4cc(C(F)(F)F)ccc4[nH]3)s2)c1)c1c[nH]cn1` gave an Inhibition of 36%. Work on `Cc1c[nH]c2ccc(/C=C/C(=O)NC3CCC(CCN4CCc5ccc(C#N)cc5CC4)CC3)cc12.Cl` (stereo not drawn) yielded an Inhibition of 91%. For `COc1ccc(CNC2Cc3ccccc3C2)cc1-c1ccc(S(=O)(=O)NCCc2ccccn2)s1.O=C(O)C(F)(F)F`, the Inhibition was 22%. Molecule `CCN(CC)CCCCNc1cc(-c2[nH]c(C(C)(C)C)nc2-c2ccc3cc(OC)ccc3c2)ccn1.O=C(O)C(F)(F)F` has an Inhibition of 76%. In the case of `Cc1cc([N+](=O)[O-])ccc1N1CCN(CCCCNC(=O)c2ccc(NC(=O)c3ccc(Cl)cc3)cc2)CC1`, the Inhibition is reported as 0%. `CCCCN(CCCC)C(=N)c1cccc2c1CCCC2.Cl` was tested, and the Inhibition was 9%. Work on `CCOc1ccccc1CON1C(N)=NC(N)=NC1(C)C` yielded an Inhibition of 1%. `COCCNCc1ncsc1-c1ccc2c(Nc3cc(O)c(Cl)cc3F)ccnc2c1` showed an Inhibition of 92%. In the case of `CC1CCCC(NCc2c(O)ccc3ccccc23)C1.Cl` (stereo not drawn), the Inhibition is reported as 25%. With `NC(=O)COc1c(C2CCN(CCN3CCC(CNC(=O)c4ccc(-c5ccc(C(F)(F)F)cc5)cc4)CC3)CC2)ccc2c1CCCC2` the Inhibition was 68%. `O=C(Nc1ccc2c(c1)CCC2)c1cccc(N2CCN(c3ccncc3)CC2)c1.O=C(O)C(F)(F)F` was tested, and the Inhibition was 22%. `COc1ccc2c(-c3ccccc3)noc2c1` gave an Inhibition of 34%. `Cc1csc2nc(-c3ccccn3)nc(Nc3ccncn3)c12.O=C(O)C(F)(F)F` gave an Inhibition of 85%. `O=C(Nc1ccccc1-c1nc2ccccc2s1)C(Cl)(Cl)Cl` gave an Inhibition of 99%. For `O=C([C@H]1CCCCN1c1ccc([N+](=O)[O-])c2ccccc12)N1CCN(c2ncccn2)CC1`, the Inhibition was 5%. `CCOc1cc(-c2nnc3[nH]c(=O)n(C)c(=O)c3n2)ccc1OC(C)C` showed an Inhibition of 86%. `COc1cc(NC2=C(c3ccccc3)C(=O)c3ccccc32)ccn1` gave an Inhibition of 96%. In the case of `COc1ccc(-c2cc(C(=O)Nc3ccc4[nH]c(-c5ccccc5)nc4c3)[nH]n2)cc1.O=C(O)C(F)(F)F`, the Inhibition is reported as 78%. With `C=CCNS(=O)(=O)c1ccc(NC(=O)C(C)Oc2ccc([N+](=O)[O-])cc2)cc1` (stereo not drawn) the Inhibition was 100%. In the case of `O=c1cc(NCCCNCc2cccc(I)c2)[nH]c2ccccc12`, the Inhibition is reported as 9%. `O=C(NCCCc1ccccc1)c1csc(C2CCCN(C(=O)c3ccc(O)c(-c4cccc5ccccc45)c3)C2)n1` (stereo not drawn) was tested, and the Inhibition was 98%. `Cc1c(NCCCNCc2cc(Cl)cc(Cl)c2Cl)[nH]c2ccccc2c1=O.Cl` gave an Inhibition of 86%. `C=CCOC(=O)N1CCC(CNCc2cccc(-c3ccc(-c4nc5cccc(C)c5[nH]4)cc3)c2)C1.O=C(O)C(F)(F)F` (stereo not drawn) showed an Inhibition of 82%. `O=C(Nc1ccccc1O)c1ccc(S(=O)(=O)c2ccc(Cl)cc2)cc1` gave an Inhibition of 85%. With `O=S(=O)(c1ccc(Oc2ccccc2)cc1)N(CCC(O)(C(F)(F)F)C(F)(F)F)Cc1cccc(O)c1` the Inhibition was 99%. `O=C(Nc1ccc(OC(F)(F)F)cc1)Nc1ccc([N+](=O)[O-])cc1` was tested, and the Inhibition was 100%. For `COc1cc2c(cc1C=CC(=O)N1CCN(Cc3nc(O)c4c(C)c(C)sc4n3)CC1)OC(C)C2` (stereo not drawn), the Inhibition was 87%. In the case of `C/C=C/COc1ccc2ccccc2c1CNCCCCCCCCNCc1c(OC/C=C/C)ccc2ccccc12.CS(=O)(=O)O.O`, the Inhibition is reported as 86%. `Cc1ccc(Oc2ncccc2C(=O)Nc2cccc3cccnc23)c(C)c1` gave an Inhibition of 76%. Molecule `CN1CCc2cc(NS(=O)(=O)c3ccc(-c4ccc(Cl)cc4)cc3)c(OCCCN3CCCCC3)cc2CC1.Cl` has an Inhibition of 100%. `O=C1CC(C(=O)Nc2cccc(-c3cccc(-c4nc5ccccc5[nH]4)c3)c2)c2ccccc2N1` (stereo not drawn) showed an Inhibition of 32%. Molecule `CNCCNCc1cccc(-c2ccc(-c3nc4cccc(C)c4[nH]3)cc2)c1.O=C(O)C(F)(F)F` has an Inhibition of 21%. With `COc1ccc(O)c(C(=O)c2cc(C#N)c(=O)n(-c3ccc(Oc4ccccc4)cc3)c2)c1` the Inhibition was 20%. `COc1ccc(N2CCN(CCCNC(=O)c3ccc(NC(=O)c4cc(Cl)cc(Cl)c4)cc3)CC2)c(OC)c1` showed an Inhibition of 79%. `CC(C)NCC(O)Cn1c2ccc(Br)cc2c2cc(Br)ccc21` (stereo not drawn) gave an Inhibition of 100%. With `CCN1CCN(CCCCNc2c3ccccc3nc3ccccc23)CC1.Cl` the Inhibition was 0%.
